# Measurements: PubChem BioAssay (EPA / NIEHS)
# Results filed as inconclusive are left out. Activity calls are given as the source filed them. Rule for the calls: active = hit-call score of the fitted dose curve at least 0.9, where 1 is the maximum; inconclusive = response in the unintended direction; inactive = score below 0.9.
# Key:
# [1] = biological target: rat Opioid Receptor, Non-selective Binding, Oprm1 (gene 25601) (UniProt P33535); assay: NVS_GPCR_rOpiate_NonSelective: NovaScreen (NVS) G Protein-Coupled Receptor Assay for rat Opioid Receptor, Non-selective Binding (AID 2283318)
# Summary of the method: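 Rat forebrain membranes, cell-free radioligand binding with filter-based scintillation counting, read 1.5 h after dosing. Primary screen in duplicate at 25 uM; actives retested in concentration series. Loss of signal versus DMSO baseline scored.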
# NCBI gene 24521 = assay: NVS_IC_rKATPCh: NovaScreen (NVS) Ion Channel Assay for rat Potassium Channel, ATP-Sensitive (KATPCh) (AID 2283319)
# Summary of the method: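 Rat cortical membranes; radioligand binding at ATP-sensitive K channel site, filter-based scintillation counting 2 h after dosing. Single-point duplicate screen at 25 uM, hits rerun in concentration-response up to 50 uM; loss of signal versus DMSO.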
# [2] = biological target: Sodium channel protein type 1 subunit alpha (Rattus norvegicus) (UniProt P04774); assay: NVS_IC_rNaCh_site2: NovaScreen (NVS) Ion Channel Assay for rat Sodium Channel, Site 2 (NaCh) (AID 2283322);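 note: hit means loss of radioligand binding signal relative to DMSO so AC50 marks displacement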
# Summary of the method: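 Membranes: rat forebrain. Format: competitive radioligand displacement, filter separation, scintillation readout, 1 h exposure. Primary screen in duplicate at 25 uM; actives retested in concentration series.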
# [3] = biological target: rat Gamma-Aminobutyric Acid Type A Receptor, Non-Selective (GABAR-NonSelective), Gabra1 (gene 29705) (UniProt P62813); assay: NVS_LGIC_rGABAR_NonSelective: NovaScreen (NVS) Ligand-Gated Ion Channel Assay for rat Gamma-Aminobutyric Acid Type A Receptor, Non-Selective (GABAR-NonSelective) (AID 2283326)
# Summary of the method: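 Radioligand displacement on rat whole-brain extract, 1 h, filter scintillation readout; signal loss fitted versus DMSO. Primary screen in duplicate at 25 uM; hits (e.g. ≥30% inhibition) retested in concentration-response up to 50 uM.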
# [4] = NVS_IC_rCaBTZCHL: NovaScreen (NVS) Ion Channel Assay for Calcium Channel, Type L, Benzothiazepine Site (CaBTZCHL) (AID 2283337)
# Summary of the method: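 Scintillation counting of filter-bound radioligand gave the read-out, with reduced binding versus DMSO scored as activity. Membranes came from rat cortex and were read 1.5 h after compound addition. Chemicals were screened first in duplicate at 25 uM.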
# [5] = NVS_IC_rCaDHPRCh_L: NovaScreen (NVS) Ion Channel Assay for rat Calcium Channel, Type L, Dihydropyridine Site (CaDHPRCh_L) (AID 2283320)
# Summary of the method: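 Radioligand binding to dihydropyridine site on rat cortical membranes, filter-based scintillation counting, 1 h after dosing. Screened in duplicate at 25 uM; actives rerun in concentration-response up to 50 uM. Loss of signal versus DMSO baseline.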
# [6] = biological target: human Peripheral-type Benzodiazepine Receptor (PBR), TSPO (gene 706) (UniProt P30536); assay: NVS_MP_hPBR: NovaScreen (NVS) Membrane Protein Assay for human Peripheral-type Benzodiazepine Receptor (PBR) (AID 2283331);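 note: hits reduce radioligand binding relative to DMSO baseline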
# Summary of the method: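 Radioligand displacement on human colonic cell membranes, 1 h incubation; bound radioactivity by filtration and scintillation counting. Primary screen in duplicate at 25 uM single concentration, actives followed up in concentration series; loss of binding versus DMSO.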
# [7] = biological target: bovine Gamma-Aminobutyric Acid Type A Receptor BDZ, alpha 5 site (GABARa5), GABRA5 (gene 523515) (UniProt Q08E50); assay: NVS_LGIC_bGABARa5: NovaScreen (NVS) Ligand-Gated Ion Channel Assay for bovine Gamma-Aminobutyric Acid Type A Receptor BDZ, alpha 5 site (GABARa5) (AID 2283323)
# Summary of the method: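 Radioligand competitive displacement binding on bovine hippocampal membranes, read 1 hr after dosing by filter-based scintillation counting. Primary screen at 25 uM in duplicate; actives (e.g. ≥30% inhibition) then run in concentration-response up to 50 uM.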
# [8] = biological target: rat Glutamate, AMPA Site (AMPA), Gria1 (gene 50592) (UniProt P19490); assay: NVS_LGIC_rAMPA: NovaScreen (NVS) Ligand-Gated Ion Channel Assay for rat Glutamate, AMPA Site (AMPA) (AID 2283324)
# Summary of the method: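 Rat forebrain membranes; radioligand binding read 1 h after dosing by filtration and scintillation counting. Duplicate single-point screen at 25 uM, then concentration-response to 50 uM for threshold hits (e.g. 30% inhibition); loss of signal vs DMSO.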
# [9] = biological target: Small conductance calcium-activated potassium channel protein 1 (Rattus norvegicus) (UniProt P70606); assay: NVS_IC_rKCaCh: NovaScreen (NVS) Ion Channel Assay for rat Potassium Channel, Ca2+ Act., VI (KCaCh) (AID 2283336)
# Summary of the method: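 Radioligand binding to rat forebrain membranes, cell-free, read 1 hour after dosing by filter-based scintillation counting. Compounds first run in duplicate at 25 uM, actives then in concentration series; loss of signal vs DMSO indicates displacement.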
# Chain of rat Gamma-Aminobutyric Acid Type A Receptor, Non-Selective (GABAR-NonSelective), Gabra1 (gene 29705) (P62813 whole entry, looked up): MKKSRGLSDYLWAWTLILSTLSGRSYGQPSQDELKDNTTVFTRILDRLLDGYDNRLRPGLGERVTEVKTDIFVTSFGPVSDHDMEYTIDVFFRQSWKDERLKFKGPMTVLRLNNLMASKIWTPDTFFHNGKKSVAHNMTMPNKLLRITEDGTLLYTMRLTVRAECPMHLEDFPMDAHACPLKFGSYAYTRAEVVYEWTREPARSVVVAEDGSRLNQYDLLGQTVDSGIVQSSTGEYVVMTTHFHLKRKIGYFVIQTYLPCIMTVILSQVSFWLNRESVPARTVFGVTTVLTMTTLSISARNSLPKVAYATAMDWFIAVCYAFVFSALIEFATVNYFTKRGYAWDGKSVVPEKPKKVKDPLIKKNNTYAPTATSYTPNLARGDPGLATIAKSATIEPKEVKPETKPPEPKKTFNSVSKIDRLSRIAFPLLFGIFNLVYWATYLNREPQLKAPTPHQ
# Chain of rat Opioid Receptor, Non-selective Binding, Oprm1 (gene 25601) (P33535 whole entry, looked up): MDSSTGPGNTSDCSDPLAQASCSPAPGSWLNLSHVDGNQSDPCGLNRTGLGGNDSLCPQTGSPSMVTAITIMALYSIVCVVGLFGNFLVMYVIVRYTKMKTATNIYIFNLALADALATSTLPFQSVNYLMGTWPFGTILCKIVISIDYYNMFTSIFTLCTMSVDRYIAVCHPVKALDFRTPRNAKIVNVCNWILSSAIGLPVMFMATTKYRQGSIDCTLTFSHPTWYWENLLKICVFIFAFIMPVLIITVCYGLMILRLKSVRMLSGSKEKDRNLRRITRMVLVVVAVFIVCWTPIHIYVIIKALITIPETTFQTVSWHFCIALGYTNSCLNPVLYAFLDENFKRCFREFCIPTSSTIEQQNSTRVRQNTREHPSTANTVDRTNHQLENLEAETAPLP
# Chain of rat Glutamate, AMPA Site (AMPA), Gria1 (gene 50592) (P19490 whole entry, looked up): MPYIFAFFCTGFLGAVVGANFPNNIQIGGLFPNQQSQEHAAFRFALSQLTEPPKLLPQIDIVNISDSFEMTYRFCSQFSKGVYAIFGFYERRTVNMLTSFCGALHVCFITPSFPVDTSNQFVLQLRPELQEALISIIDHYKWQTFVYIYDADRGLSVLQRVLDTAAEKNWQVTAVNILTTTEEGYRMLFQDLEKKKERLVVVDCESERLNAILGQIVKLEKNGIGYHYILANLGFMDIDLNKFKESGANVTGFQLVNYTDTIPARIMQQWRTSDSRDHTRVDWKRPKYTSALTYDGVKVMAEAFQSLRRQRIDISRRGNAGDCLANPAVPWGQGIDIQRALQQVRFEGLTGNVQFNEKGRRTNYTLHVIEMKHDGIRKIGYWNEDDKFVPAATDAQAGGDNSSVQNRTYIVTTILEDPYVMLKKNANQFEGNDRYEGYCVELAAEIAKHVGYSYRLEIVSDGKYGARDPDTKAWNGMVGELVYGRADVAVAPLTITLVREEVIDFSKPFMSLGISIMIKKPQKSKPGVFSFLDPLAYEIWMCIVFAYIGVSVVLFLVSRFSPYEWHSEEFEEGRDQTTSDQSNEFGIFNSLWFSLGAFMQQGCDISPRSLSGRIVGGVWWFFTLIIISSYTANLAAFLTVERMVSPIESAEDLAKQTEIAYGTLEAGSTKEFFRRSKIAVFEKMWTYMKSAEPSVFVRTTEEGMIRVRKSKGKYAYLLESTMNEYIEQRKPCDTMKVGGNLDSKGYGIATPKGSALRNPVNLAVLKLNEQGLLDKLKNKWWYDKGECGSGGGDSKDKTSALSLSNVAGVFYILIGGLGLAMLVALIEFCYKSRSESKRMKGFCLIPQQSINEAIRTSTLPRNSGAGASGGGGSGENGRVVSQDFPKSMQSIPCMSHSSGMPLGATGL
# Chain of human Peripheral-type Benzodiazepine Receptor (PBR), TSPO (gene 706) (P30536 whole entry, looked up): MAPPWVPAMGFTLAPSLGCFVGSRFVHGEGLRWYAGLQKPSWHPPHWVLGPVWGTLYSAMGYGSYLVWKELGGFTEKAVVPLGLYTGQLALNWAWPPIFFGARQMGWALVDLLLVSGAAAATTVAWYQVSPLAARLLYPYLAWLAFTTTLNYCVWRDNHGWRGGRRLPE
# Chain of bovine Gamma-Aminobutyric Acid Type A Receptor BDZ, alpha 5 site (GABARa5), GABRA5 (gene 523515) (Q08E50 whole entry, looked up): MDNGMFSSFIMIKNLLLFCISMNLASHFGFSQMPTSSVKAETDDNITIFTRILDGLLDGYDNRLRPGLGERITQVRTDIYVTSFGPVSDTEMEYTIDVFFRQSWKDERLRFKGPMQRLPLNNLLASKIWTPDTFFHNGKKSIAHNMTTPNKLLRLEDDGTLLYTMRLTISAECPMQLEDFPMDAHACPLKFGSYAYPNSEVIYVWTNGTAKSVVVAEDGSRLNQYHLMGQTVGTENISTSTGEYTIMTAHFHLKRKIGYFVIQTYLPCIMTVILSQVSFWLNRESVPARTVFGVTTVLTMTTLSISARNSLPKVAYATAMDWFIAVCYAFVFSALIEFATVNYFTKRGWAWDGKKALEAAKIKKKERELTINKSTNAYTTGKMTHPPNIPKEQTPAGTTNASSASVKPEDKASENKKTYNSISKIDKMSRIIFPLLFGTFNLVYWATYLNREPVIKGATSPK
# Chain of Small conductance calcium-activated potassium channel protein 1 (Rattus norvegicus) (P70606 whole entry, looked up): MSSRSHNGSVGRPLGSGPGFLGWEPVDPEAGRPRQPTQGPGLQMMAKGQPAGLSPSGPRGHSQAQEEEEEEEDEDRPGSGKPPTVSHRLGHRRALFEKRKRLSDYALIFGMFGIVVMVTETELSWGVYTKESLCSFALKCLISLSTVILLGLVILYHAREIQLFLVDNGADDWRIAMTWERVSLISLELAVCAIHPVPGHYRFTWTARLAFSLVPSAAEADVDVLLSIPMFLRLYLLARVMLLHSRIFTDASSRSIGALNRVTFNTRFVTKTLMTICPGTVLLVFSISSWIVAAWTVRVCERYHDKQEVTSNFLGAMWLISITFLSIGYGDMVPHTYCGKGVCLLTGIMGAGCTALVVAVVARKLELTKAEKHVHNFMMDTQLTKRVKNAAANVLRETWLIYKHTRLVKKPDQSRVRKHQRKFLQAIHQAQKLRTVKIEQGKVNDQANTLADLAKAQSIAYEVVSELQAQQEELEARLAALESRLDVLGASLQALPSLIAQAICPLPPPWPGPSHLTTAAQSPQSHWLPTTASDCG
structure (smiles),measurement,setting,value
CN(C)c1ccc(N=NS(=O)(=O)O)cc1,AC50,[1],31.6 µM (active)
same,outcome,NCBI gene 24521,inactive
COCCOc1cc2cc(C(=O)NC3CCN(C(C)C)CC3)n(CC(=O)Nc3ccc(Cl)cn3)c2cn1,AC50,[2],25.8 µM (active)
same,outcome,[3],inactive
same,AC50,[4],5.21 µM (active)
CNS(=O)(=O)c1cc(C(=O)N2CCC(CCN3C4CCC3CC(n3c(C)nc5ccccc53)C4)(c3cccc(F)c3)CC2)c(Cl)cc1F (stereo not given),AC50,[1],10.1 µM (active)
same,AC50,[5],6.97 µM (active)
same,AC50,[2],13.1 µM (active)
same,AC50,[4],7.92 µM (active)
CCN(C(=O)c1cc(C)cc(OC[C@H](C)Nc2ccncc2)c1)C(C)C,outcome,[1],inactive
same,AC50,[2],10.1 µM (active)
same,AC50,[3],1.13 µM (active)
same,AC50,[6],12.5 µM (active)
same,AC50,[4],6.56 µM (active)
CCCCCCCCO,outcome,NCBI gene 24521,inactive
CNCc1ccc(NC(=O)c2c[nH]c3c2C(=O)CCC3)cc1,outcome,[7],inactive
same,outcome,[8],inactive
same,outcome,[3],inactive
CC[C@H]1CC[C@H](NCc2cc3c(cc2OC)[C@H]2C[C@H]2C(=O)N3C)[C@H](c2ccccc2)N1,AC50,[1],2.58 µM (active)
same,AC50,[2],0.163 µM (active)
same,AC50,[4],3.79 µM (active)
O=C(O)CC(O)C(=O)O (stereo not given),outcome,[1],inactive
same,outcome,[2],inactive
same,outcome,[8],inactive
same,outcome,[9],inactive
